Results filed as inconclusive are left out. Where a call stands in place of a potency, no number is given. Unmarked numbers belong to inactive results. Active and inactive are the calls of the source. The call rests on the fitted dose curve; in most records, active means well fitted activation curve with a large enough effect in the repeat runs; inconclusive means weak or mixed curves; inactive means flat fitted curve, though single readings scatter.
Assay: A CellTox Green Cytotoxicity Assay to monitor cytotoxicity in HEK293 cells - 40 hour (AID 1224871); further: nearly all actives have a fitted effect of over 45% in size
Settings: CellTox Green fluorescence; series mostly up to 76.8 µM
Excerpt: National Center for Advancing Translational Sciences [NCATS]
NIH Chemical Genomics Center [NCGC]
U.S. Environmental Protection Agency [EPA]
National Institutes of Environmental Health Sciences [NIEHS]
National Toxicology Program [NTP]
Cell-based models are critical for drug discovery. Determining the natural cytotoxic effects resulting from test compounds is an essential research activity. A CellTox Green Cytotoxicity Assay to monitor cytotoxicity in real time of continues cell culture during 40 hours of the compound treatment was used to screen Tox21 10K library compounds in Hek293 cells. CellTox Green Cytotoxicity Assay is a nonlytic, homogeneous, biofluorescent method to measure cytotoxicity in cell culture after experimental manipulation. The assay system uses a proprietary asymmetric cyanine dye that is excluded from viable cells but preferentially stains the dead cell's DNA. […] Viable cells produce no appreciable increases in fluorescence. Therefore, the fluorescence signal produced by the binding interaction with dead cell DNA is proportional to cytotoxicity.
The mixture of Hek293 cell suspension and reagents were dispensed at 600cells/6 ul/well in 1536-well tissue culture treated black solid bottom plates using a Multidrop dispenser. After the assay plates were incubated at a 37 C/5% CO2 incubator for 5 hours, 23 nL of compounds dissolved in DMSO, positive and negative controls was transferred to the assay plate by a pintool work station. The plates were incubated at 37 C for 40 hours. The fluorescence intensity were measured at 0h, 8h, 16h, 24h, 32h and 40h time points using ViewLux plate reader during compound treatment.
With `CN1CCC(=C2c3ccccc3CCc3sccc32)CC1` the Potency was “inactive”.
In the case of `C=C(C)C(=O)OC(C)C`, the Potency is reported as “inactive”.
For `CCOC(=S)SSC(=S)OCC`, the Potency was “inactive”.
With `c1ccc(CNCc2ccccc2)cc1` the Potency was “inactive”.
For `COC(=O)C(C)=O`, the Potency was “inactive”.
With `CCCCOc1ccc(CC(=O)NO)cc1` the Potency was “inactive”.
For `O=C1CCCCCO1`, the Potency was “inactive”.
In the case of `CCCC(C)C`, the Potency is reported as “inactive”.
In the case of `O=C(c1ccccc1)c1ccc2n1CCC2C(=O)O` (stereo not given), the Potency is reported as “inactive”.
With `COc1ccccc1OC(=O)Oc1ccccc1OC` the Potency was “inactive”.
In the case of `O=C(NS(=O)(=O)/C=C/c1cccs1)c1ccc(F)cc1Br`, the Potency is reported as “inactive”.
In the case of `CN(c1nccc(=O)[nH]1)C1CCN(c2nc3ccccc3n2Cc2ccc(F)cc2)CC1`, the Potency is reported as “inactive”.
In the case of `O=c1c2ccccc2nnn1CCl`, the Potency is reported as “inactive”.
In the case of `CC[C@H](C)[C@H](N)C(=O)O`, the Potency is reported as “inactive”.
In the case of `O=c1[nH]cnc2ccccc12`, the Potency is reported as “inactive”.
For `Cn1c(=O)c2c(ncn2CC(O)CO)n(C)c1=O` (stereo not given), the Potency was “inactive”.
In the case of `CCCCCOC(=O)c1ccc(O)cc1`, the Potency is reported as 49.6 µM (active).
In the case of `CCOc1cc(OCC)c(C(=O)CCC(=O)O)cc1OCC`, the Potency is reported as “inactive”.
In the case of `CC(C(=O)O)c1ccc(C(=O)c2ccccc2)s1` (stereo not given), the Potency is reported as “inactive”.
With `Oc1ccc(C(O)CNCCCCCCNCC(O)c2ccc(O)c(O)c2)cc1O` (stereo not given) the Potency was “inactive”.
In the case of `Cn1c(N)nc2nc[nH]c2c1=O`, the Potency is reported as “inactive”.
In the case of `Cl/C(=C\n1cncn1)c1ccc(Cl)cc1Cl`, the Potency is reported as “inactive”.
For `O=C(/C=C/c1ccc(O)c(O)c1)O[C@@H]1C[C@](O)(C(=O)O)C[C@@H](O)[C@H]1O`, the Potency was “inactive”.
In the case of `CCCOc1ccc2nc(NC(=O)OC)[nH]c2c1`, the Potency is reported as “inactive”.
With `C=C(C)C(=O)OCCOc1ccccc1` the Potency was “inactive”.
In the case of `O=[N+]([O-])c1cc[n+]([O-])cc1`, the Potency is reported as “inactive”.
With `O=C(c1ccc(O)cc1)c1ccc(O)cc1` the Potency was “inactive”.
For `Cc1ccc(C(C)c2ccc(C)c(C)c2)cc1C`, the Potency was “inactive”.
For `C=C(C)C(=O)OCCN(C)C`, the Potency was “inactive”.
With `Cc1ccc(C(=O)C(C)CN2CCCCC2)cc1` (stereo not given) the Potency was “inactive”.
With `CC(CN)CCCN` (stereo not given) the Potency was “inactive”.
In the case of `CC(=O)CC(=O)c1ccccc1`, the Potency is reported as “inactive”.
In the case of `CC(C)c1ccccc1C(C)C`, the Potency is reported as “inactive”.
For `Cc1cc(CC(=O)O)c(C)n1-c1ccc(Cl)cc1`, the Potency was “inactive”.
In the case of `COc1ccc([C@@H]2Sc3ccccc3N(CCN(C)C)C(=O)[C@@H]2OC(C)=O)cc1`, the Potency is reported as “inactive”.
In the case of `N#CCc1cccc(C(F)(F)F)c1`, the Potency is reported as “inactive”.
With `Cc1ccccc1N=Nc1ccc(N=Nc2c(O)ccc3ccccc23)c(C)c1` the Potency was “inactive”.
For `OCC1CC2CC1C1CCC(CO)C21` (stereo not given), the Potency was “inactive”.
For `CC1=CCC(C(C)C)C=C1` (stereo not given), the Potency was “inactive”.
Molecule `CCN(CCO)CCCC(C)Nc1ccnc2cc(Cl)ccc12` (stereo not given) has a cytotoxicity increase of -1.39% [at 6.97 µM].
Potency means the concentration at half of the fitted maximal effect.
